Test results published in the supplement of paper PMC9262897, “Low-cost anti-mycobacterial drug discovery using engineered E. coli” (Nature Communications, 2022).
Counter-ions that a name gives are not always drawn. ± gives the standard deviation of the averaged measurements.

Legend:
Assay in all cases: growth (OD600 after 10 h); higher = more growth (less inhibition)
[1] = tested on: E. coli TESEC Alr+ wild-type control; conditions: compound 0.1 mM; raw OD600 reference: median of DMSO wells 0.241, cell-free background 0.041
Protocol: (§1)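 TESEC Mtb Alr E. coli, or the Alr+ wild-type control, in 384-well plates with Prestwick library compounds at 0.1 mM and 1% DMSO, across arabinose induction levels of 1E3 to 1E7 nM. Growth is read as OD600 after 10 h at 37 °C in triplicate biological replicates.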

[2] = tested on: E. coli TESEC Mtb Alr; conditions: compound 0.1 mM
Protocol: as §1

[3] = tested on: E. coli TESEC Mtb Asd; conditions: compound 0.1 mM
Protocol: (§2)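 TESEC E. coli strains in which the native enzyme is deleted and replaced by arabinose-inducible Mtb Asd, DapB, CysH or TrpD, each grown in its selective medium. Strains were screened against the Prestwick library at 0.1 mM and 1% DMSO in 384-well format at low and high arabinose induction. Growth is read as OD600 after 10 h in triplicate.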

[4] = tested on: E. coli TESEC Mtb DapB; conditions: compound 0.1 mM
Protocol: as §2

[5] = tested on: E. coli TESEC Mtb Alr; conditions: compound 0.1 mM; remark: listed apart in the source
Protocol: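 TESEC Mtb Alr E. coli (ΔaraC ΔtolC ΔentC Δalr ΔdadX, arabinose-inducible Mtb Alr) or the Alr+ wild-type control strain, grown in defined M9-fructose medium without D-alanine in 96-well plates with Prestwick library compounds at 0.1 mM and 1% DMSO. Low Alr induction is 0.1 µM arabinose and high induction is 10 mM arabinose.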

[6] = arabinose 1000 nM, raw OD600 reference: median of DMSO wells 0.294, cell-free background 0.041
[7] = arabinose 10000 nM, raw OD600 reference: median of DMSO wells 0.264, cell-free background 0.041
[8] = arabinose 100000 nM, raw OD600 reference: median of DMSO wells 0.201, cell-free background 0.041
[9] = arabinose 1000000 nM, raw OD600 reference: median of DMSO wells 0.193, cell-free background 0.041
[10] = arabinose 10000000 nM, raw OD600 reference: median of DMSO wells 0.146, cell-free background 0.041
[11] = arabinose induction (level): High, raw OD600 reference: median of DMSO wells 0.331, cell-free background 0.041
[12] = arabinose induction (level): Low, raw OD600 reference: median of DMSO wells 0.417, cell-free background 0.041
[13] = arabinose induction (level): High, raw OD600 reference: median of DMSO wells […], cell-free background 0.041
[14] = arabinose induction (level): Low, raw OD600 reference: median of DMSO wells 0.227, cell-free background 0.041
[15] = arabinose 100 nM, raw OD600 reference: median of DMSO wells 0.413, cell-free background 0.052
[16] = arabinose 10000000 nM, raw OD600 reference: median of DMSO wells […], cell-free background 0.052

Compound | growth [1] | growth [2, 6] | growth [2, 7] | growth [2, 8] | growth [2, 9] | growth [2, 10] | growth [3, 11] | growth [3, 12] | growth [4, 13] | growth [4, 14] | growth [5, 15] | growth [5, 16]
O[C@@H]1CCCC[C@H]1N1CCC(c2ccccc2)CC1 [L(-)-vesamicol hydrochloride] | 0.216 ± 0.0031 | 0.281 ± 0.014 | 0.251 ± 0.0068 | 0.176 ± 0.012 | 0.182 ± 0.0074 | 0.141 ± 0.0046 | 0.294 ± 0.048 | 0.381 ± 0.016 | 0.194 ± 0.018 | 0.201 ± 0.015 | 0.414 ± 0.012 | 0.358 ± 0.0053
O=P1(N(CCCl)CCCl)NCCCO1 (stereo not drawn) [Cyclophosphamide] | 0.2382 ± 0.0022 | 0.271 ± 0.011 | 0.276 ± 0.0047 | 0.18 ± 0.021 | 0.204 ± 0.022 | 0.137 ± 0.0039 | 0.341 ± 0.066 | 0.446 ± 0.014 | 0.205 ± 0.019 | 0.216 ± 0.029 | 0.4139 ± 0.003 | 0.314 ± 0.012
CN[C@@H]1[C@@H](O)[C@@H](O[C@@H]2[C@@H](O)[C@H](O[C@H]3O[C@H](CN)CC[C@H]3N)[C@@H](N)C[C@H]2N)OC[C@]1(C)O.CN[C@@H]1[C@@H](O)[C@@H](O[C@@H]2[C@@H](O)[C@H](O[C@H]3O[C@H]([C@@H](C)N)CC[C@H]3N)[C@@H](N)C[C@H]2N)OC[C@]1(C)O.CN[C@@H]1[C@@H](O)[C@@H](O[C@@H]2[C@@H](O)[C@H](O[C@H]3O[C@H]([C@@H](C)NC)CC[C@H]3N)[C@@H](N)C[C@H]2N)OC[C@]1(C)O [Gentamicine sulfate] | 0.0458 ± 0.00049 | 0.04643 ± 0.00025 | 0.0414 ± 0.00061 | 0.0505 ± 0.0026 | 0.0448 ± 0.00064 | 0.075 ± 0.001 | 0.134 ± 0.021 | 0.0693 ± 0.0051 | 0.21 ± 0.067 | 0.112 ± 0.0046 | 0.191 ± 0.13 | 0.0981 ± 0.037
Cc1cc(C(C#N)c2ccc(Cl)cc2)c(Cl)cc1NC(=O)c1cc(I)cc(I)c1O (stereo not drawn) [Closantel] | 0.067 ± 0.0041 | 0.0633 ± 0.008 | 0.0425 ± 0.0013 | 0.0471 ± 0.0022 | 0.0411 ± 0.00058 | 0.0539 ± 0.00083 | 0.0773 ± 0.0025 | 0.0874 ± 0.0013 | 0.0896 ± 0.013 | 0.0929 ± 0.01 | 0.137 ± 0.042 | 0.145 ± 0.043
